# Results from PubChem BioAssay (NCI).
# About 79,000 compounds went through this panel and 15% of them were active in at least one assay; those are over-represented in the sample as a whole. A number with no mark means an inactive call. The source made the active and inactive calls. No stated cut-off is given here; in the data, active means growth inhibition above about 70%; inactive means the rest.
# Legend:
# [1] = NCI Yeast Anticancer Drug Screen. Data for the rad50 strain (AID 155);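 further: 0% = growth of vehicle-only cultures of the same strain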; conditions: S. cerevisiae rad50 strain growth inhibition; at 50.0 µM; stronger effect = higher value
# Method in brief: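 A DNA repair-deficient yeast mutant serves as the test organism; compound-induced growth inhibition is calculated against vehicle-treated cells.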
# [2] = NCI Yeast Anticancer Drug Screen. Data for the mec2-1 strain (AID 157); conditions: S. cerevisiae mec2-1 strain, at 50.0 µM, stronger effect = higher value
# Method in brief: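 Readout is yeast growth inhibition, normalised to vehicle-treated controls, in the mec2-1 strain exposed to compound.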
# [3] = NCI Yeast Anticancer Drug Screen. Data for the sgs1 mgt1 strain (AID 161);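 further: 0% = growth of cultures given vehicle only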; conditions: S. cerevisiae sgs1 mgt1 strain, at 50.0 µM, stronger effect = higher value
# Method in brief: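 Compounds are added to genetically altered yeast, and growth is compared with cultures given vehicle alone to give percent inhibition.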
# [4] = NCI Yeast Anticancer Drug Screen. Data for the cln2 rad14 strain (AID 165);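 further: 0% = growth equal to vehicle treated cultures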; conditions: S. cerevisiae cln2 rad14 strain, at 50.0 µM, stronger effect = higher value
# Method in brief: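 Relative to vehicle controls, growth inhibition of compound-treated cln2 rad14 yeast was recorded.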
# [5] = NCI Yeast Anticancer Drug Screen. Data for the bub3 strain (AID 167); conditions: S. cerevisiae bub3 mutant strain, at 50.0 µM, stronger effect = higher value
# Method in brief: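 Inhibition values come from growth of compound-treated mutant yeast normalised to vehicle-treated controls.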
# [6] = NCI Yeast Anticancer Drug Screen. Data for the mlh1 rad18 strain (AID 175); conditions: S. cerevisiae mlh1 rad18 strain growth inhibition; at 50.0 µM; stronger effect = higher value
# Method in brief: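 Test agents were incubated with a yeast strain of defined genotype (DNA damage repair defect). Inhibition of growth was derived by comparison with vehicle-exposed cultures.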
SMILES,growth inhibition [1],growth inhibition [2],growth inhibition [3],growth inhibition [4],growth inhibition [5],growth inhibition [6]
Nc1cc(=O)c2n[nH]nc2[nH]1,-29.9%,0.7%,-17.1%,-21.6%,-14.3%,-16.9%
CCCCCCCCCCCCCCCCN1C(=O)c2ccccc2S1(=O)=O,-14.7%,-15.8%,-10.5%,32.5%,-2.2%,5.1%
O=C(NNc1nc(CCl)cs1)c1ccccc1Cl,-0.15%,-31.6%,4.75%,7.35%,-11.1%,-11.6%
Cc1ccc([N+](=O)[O-])cc1NC(=O)COc1ccc(Cl)cc1Cl,6.25%,0.55%,13.5%,10.2%,1.85%,1.15%
CCC/C(Cl)=N\OC(=O)Nc1ccc(OC(F)(F)F)cc1,24%,24.8%,91% (active),20.1%,28.8%,58.6%
CSC(C(OC(C)=O)C(OC(C)=O)C(OC(C)=O)C(COC(C)=O)OC(C)=O)n1cnc2c(=S)nc[nH]c21 (centres undefined),26.4%,-12.4%,-11.6%,13.2%,-0.45%,1.95%
CC(=O)NC1CC(C)(C)NC(C)(C)C1,-18.6%,-30.2%,3.45%,10.5%,0.5%,-9.25%
CCOC(=O)Nc1cc(Cl)c2nnn(C(=O)OCC)c2n1,95.8% (active),98.2% (active),97.9% (active),90.7% (active),96.7% (active),97.6% (active)
Nc1ccc(Cl)c(N)c1,9.1%,26.4%,18.2%,20.1%,14.9%,21.9%
CN(C)Cc1c(-c2ccccc2)c(-c2ccccc2)c2ccccn12,-7.15%,-21.8%,14.1%,2.8%,0.75%,9.6%
OCC1(CO)CCCO1,4.15%,-21.9%,-10.4%,5.1%,-0.4%,2.55%
C[N+](C)(C)C(Cc1ccccc1)Cc1ccccc1,-27%,9.95%,-29.9%,-47.1%,-0.7%,5.65%
O=C(c1ccccc1)C1C=CC=CN1Cc1ccccc1S(=O)(=O)O (centres undefined),13.5%,0.6%,-3.95%,3%,1.75%,-19.2%
CCOC(=O)C/C(O)=C(\N=Nc1nc[nH]c1C(N)=O)C(=O)OCC,1.2%,23.7%,-9.9%,-1.8%,16.1%,-0.65%
CCOc1ccccc1NC(=O)CC(C(=O)OC)C(=O)C(=O)OC (centres undefined),-10%,5.75%,-24.1%,20%,-8.9%,-9.75%
CSc1nnc(N(C(C)C)C(C)C)c2nc[nH]c12,9.65%,11.8%,16.1%,47.5%,14.7%,4.2%
C=CCNC(=O)N(CCC)CCCCC(NC(C)=O)C(=O)NCc1ccccc1 (centres undefined),11.5%,7.5%,-8.4%,18.6%,8.75%,4.35%
CCC1CCCCCC1=O (centres undefined),-34%,-27.2%,-18.6%,-25.4%,-30.4%,-21.3%
N#Cc1nc[nH]c1C(N)=O,-2.4%,0.25%,-14.2%,11.8%,11%,6.25%
